The record followed here is PubChem BioAssay (Tox21).

Values joined by “and” are separate entries in the source; they are usually repeats but may differ in a detail not shown here. Equal values may be shown once. Records with an inconclusive call do not appear. A structure can be active in one record and inactive in another. Active and inactive are the calls of the source. Unless noted, the call rests on the fitted dose curve; in most records, active means well fitted curve in the direction sought with a large enough effect in the repeat runs; inconclusive means weak or mixed curves; inactive means no such curve, though single readings can be large; an effect the other way counts as inactive or inconclusive.

Assay [1] concerns the target Thyrotropin receptor (Homo sapiens) (UniProt P16473). Briefly: qHTS assay to identify small molecule antagonists of the thyroid stimulating hormone receptor (TSHR) signaling pathway (AID 1259385; calls by dose curve; further: nearly all actives have a fitted effect of over 20% in size). In a few lines:
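TSHR-HEK293 cells were plated and held 18 h at 37C/5% CO2, then given compound plus Ro20-1724 and stimulated with TSH at 1.5 ng/mL final. After 30 min at room temperature, cAMP was detected with cAMP-d2/anti-cAMP-cryptate (1 h) by fluorescence.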
Background: Quantitative high-throughput screening tests each substance at several concentrations.

A short description of assay [2]: qHTS assay to identify small molecule agonists of the estrogen receptor alpha (ER-alpha) signaling pathway in the presence of an antagonist - cell viability counter screen (AID 1259386).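 Further: series mostly up to about 92 µM; cells exposed to compounds for 22 h at 37 °C before the viability read; nearly all actives have a fitted effect of over 30% in size.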 The method, boiled down:
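Using estrogen-depleted VM7Luc4E2 cells, the 15-concentration compound series was applied together with 10.0nM ICI-182,780 and incubated 22hr at 37C/5% CO2. Cell viability was then scored by CellTiter-Fluor.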

For assay [3], the target named is Progesterone receptor (Homo sapiens) (UniProt P06401). Nature of the assay: qHTS assay to identify small molecule agonists of the progesterone receptor (PR) signaling pathway (AID 1346784; calls by dose curve; further: nearly all actives have a fitted effect of over 30% in size). In a few lines: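 Agonist mode, quantitative HTS format in a HEK 293T line expressing a UAS-controlled beta-lactamase reporter; 16 hr compound exposure at 37C in 2% charcoal-stripped FBS, then LiveBLAzer B/G FRET fluorescence.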
Progesterone receptor (Homo sapiens), sequence (P06401 whole entry, looked up): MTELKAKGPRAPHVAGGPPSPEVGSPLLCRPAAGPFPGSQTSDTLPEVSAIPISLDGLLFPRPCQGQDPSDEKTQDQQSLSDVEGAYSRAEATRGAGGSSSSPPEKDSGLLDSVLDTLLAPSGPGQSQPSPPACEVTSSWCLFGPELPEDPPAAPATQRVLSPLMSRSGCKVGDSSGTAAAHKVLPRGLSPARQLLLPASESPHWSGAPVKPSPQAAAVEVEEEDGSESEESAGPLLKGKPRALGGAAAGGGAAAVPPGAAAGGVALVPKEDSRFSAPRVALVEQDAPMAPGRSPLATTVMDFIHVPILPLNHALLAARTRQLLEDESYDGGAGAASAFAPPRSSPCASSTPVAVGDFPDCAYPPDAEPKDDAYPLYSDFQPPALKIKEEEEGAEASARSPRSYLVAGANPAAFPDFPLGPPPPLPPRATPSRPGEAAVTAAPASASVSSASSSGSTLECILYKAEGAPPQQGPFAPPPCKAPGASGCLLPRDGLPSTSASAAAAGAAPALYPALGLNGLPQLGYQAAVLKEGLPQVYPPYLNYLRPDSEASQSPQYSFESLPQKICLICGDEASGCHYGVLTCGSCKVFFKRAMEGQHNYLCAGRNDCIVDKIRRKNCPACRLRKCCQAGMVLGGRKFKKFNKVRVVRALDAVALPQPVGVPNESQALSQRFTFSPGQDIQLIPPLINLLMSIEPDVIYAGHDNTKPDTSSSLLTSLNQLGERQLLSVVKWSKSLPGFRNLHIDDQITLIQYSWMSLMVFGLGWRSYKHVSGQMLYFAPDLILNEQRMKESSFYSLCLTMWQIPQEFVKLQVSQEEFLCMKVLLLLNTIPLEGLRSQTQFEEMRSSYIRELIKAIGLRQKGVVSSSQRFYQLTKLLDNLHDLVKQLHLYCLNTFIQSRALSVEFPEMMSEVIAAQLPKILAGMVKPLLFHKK

Assay [4] has the same target. Briefly: qHTS assay to identify small molecule antagonists of the progesterone receptor (PR) signaling pathway (AID 1346795; active means well fitted inhibition curve with a large enough effect in the signal ratio in the repeat runs, not every such curve was filed as active; the % refers to the signal ratio; further: potency means the concentration at half of the fitted maximal effect). In a few lines:
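HEK293T PR-UAS-bla reporter cells in charcoal-stripped serum (2%) received compound after a 6 hr settling period, followed by R5020 agonist at 1 nM final; 16 hr incubation preceded the FRET substrate step and fluorescence measurement.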

Assay [5] can be described thus: qHTS assay to identify small molecule antagonists of the progesterone receptor (PR) signaling pathway - cell viability counter screen (AID 1346798). Further: series mostly up to about 92 µM; nearly all actives have a fitted effect of over 50% in size. The method, boiled down: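 Same-well multiplex: after 16 hr at 37C with compound and R5020 stimulation, HEK293T cells carrying a UAS-bla reporter received LiveBLAzer substrate (2 hr RT), then CellTiter-Glo (30 min RT) for luminescent viability.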

Assay [6] in a line: qHTS assay to identify small molecule agonists of the progesterone receptor (PR) signaling pathway - cell viability counter screen (AID 1346799; calls by dose curve; further: nearly all actives have a fitted effect of over 45% in size). The method, boiled down: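 Counter screen for cytotoxicity: compound-treated PR-UAS-bla HEK293T cells (16 hr, 37C, 5% CO2) were assayed with CellTiter-Glo, luminescence measured after 30 min at room temperature.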
A short description of assay [7]: qHTS assay to identify small molecule antagonists of the TGF-beta/Smad signaling pathway - cell viability counter screen (AID 1346824). Further: nearly all actives have a fitted effect of over 50% in size. In a few lines:
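SBE-bla HEK 293T cells were plated overnight at 37 C, then given compounds in DMSO plus TGF-beta1 (added as 0.25 ng/mL solution) for 5 hr. After the bla read, CellTiter-Glo was added to the same wells and luminescence read after 30 min at room temperature.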

Assay [8] is described as follows: qHTS assay to identify small molecule agonists of the TGF-beta/Smad signaling pathway - cell viability counter screen (AID 1346829). Further: top concentration of the series differs between compounds; nearly all actives have a fitted effect of over 45% in size. The method, boiled down:
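Same-well cytotoxicity: CellTiter-Glo added after the 2 hr room-temperature beta-lactamase substrate step, luminescence measured 30 min later; cells had 5 hr of compound at 37 C.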

Assay [9] in a line: qHTS assay to identify small molecule agonists of the TGF-beta/Smad signaling pathway (AID 1346859; active means well fitted activation curve with a large enough effect in the signal ratio in the repeat runs, not every such curve was filed as active; the % refers to the signal ratio; further: series mostly up to about 77 µM). In a few lines: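 Smad-responsive beta-lactamase reporter cells (HEK 293T) received compounds from DMSO stocks after overnight attachment, were incubated 5 hr, then treated 2 hr with FRET substrate before dual-emission fluorescence measurement (405 nm excitation).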
Assay [10] has as its target Thyrotropin-releasing hormone receptor (Homo sapiens) (UniProt P34981). Nature of the assay: qHTS assay to identify small molecule antagonists of the thyrotropin-releasing hormone receptor (TRHR) signaling pathway (AID 1346877; active means well fitted inhibition curve with a large enough effect in the repeat runs, not every such curve was filed as active; further: series mostly up to about 51 µM). In a few lines:
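Calcium signal in dye-loaded TRHR/HEK293 cells; compounds added 5 min before TRH (1 nM final); fluorescence monitored 3 min at 1 s steps.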

Assay [11] has the same target. Briefly: qHTS assay to identify small molecule agonists of the thyrotropin-releasing hormone receptor (TRHR) signaling pathway (AID 1346891; calls by dose curve; further: potency means the concentration at half of the fitted maximal effect;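 on activation: HEK293 cells expressing TRHR with calcium dye readout; series mostly up to about 58 µM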). In a few lines:
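Agonist-mode calcium mobilisation screen: TRHR-transfected HEK293 cells cultured overnight (18 h), dye-loaded for 2 h at 37 °C, exposed to compounds, and monitored by fluorescence for 3 min.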

A short description of assay [12]: Human pregnane X receptor (PXR) small molecule agonists, qHTS cell viability counter screen (AID 1346977). Further: nearly all actives have a fitted effect of over 50% in size. The method, boiled down:
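Measures live-cell protease fluorescence (CellTiter-Fluor) in PXR-Luc HepG2 cells treated 24hr with compounds at 37C. Cells had 5hr to attach before pin transfer of DMSO solutions.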

Assay [13] is described as follows: Caspase-3/7 induction in HepG2 cells by small molecules, qHTS assay (AID 1346978). Further: nearly all actives have a fitted effect of over 15% in size. The method, boiled down: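 Wild-type HepG2 cells (2,000/well) were settled 5 h at 37 C, 5% CO2, then exposed to compounds in DMSO for 17 h. Caspase-3/7 activity was read by luminescence 30 min after adding Caspase-Glo 3/7 reagent at room temperature.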
Assay [14] can be described thus: Caspase-3/7 induction in CHO-K1 cells by small molecules, qHTS cell viability counter screen (AID 1346979). Further: nearly all actives have a fitted effect of over 35% in size. Further: potency means the concentration at half of the fitted maximal effect. The method, boiled down:
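In the same wells as the caspase read, viability of compound-treated wild-type CHO-K1 cells was assessed using CellTiter-Fluor, added after 16hr at 37C and measured by fluorescence following 1hr further incubation.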

The nature of assay [15]: Caspase-3/7 induction in CHO-K1 cells by small molecules, qHTS assay (AID 1346980). Further: nearly all actives have a fitted effect of over 15% in size. In a few lines: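 Wild-type cells were seeded at 1,500 per well and settled 5 hr at 37 C, 5% CO2, then exposed to DMSO-dissolved compounds for 17 hr. Caspase-Glo 3/7 reagent was added, and luminescence was read after 30min at room temperature.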
Assay [16] is described as follows: Caspase-3/7 induction in HepG2 cells by small molecules, qHTS cell viability counter screen (AID 1346981). Further: series mostly up to about 92 µM; nearly all actives have a fitted effect of over 30% in size. In a few lines: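 After a 5-hr attachment period at 37 C and 5% CO2, wild-type HepG2 cells received compounds in DMSO. Sixteen hours later CellTiter-Fluor was dispensed and the fluorescent signal quantified after a further hour.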
The target in assay [17] is Nuclear receptor subfamily 1 group I member 2 (Homo sapiens) (UniProt O75469). Briefly: Human pregnane X receptor (PXR) small molecule agonists, qHTS assay (AID 1346982). Further: nearly all actives have a fitted effect of over 35% in size. Further: potency means the concentration at half of the fitted maximal effect. In a few lines:
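Tox21 qHTS; PXR-Luc HepG2; compounds pinned from DMSO; 24 hr, 37 C; ONE-Glo luciferase detection, 30 min room temperature.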

Assay [18] has the same target. Nature of the assay: CYP3A4 induction through human pregnane X receptor (PXR) by small molecules, qHTS assay (AID 1346984). Further: nearly all actives have a fitted effect of over 40% in size. Further: potency means the concentration at half of the fitted maximal effect. The method, boiled down:
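Cells (DPX-2; HepG2 with PXR element plus CYP3A4-promoter luciferase) settled 5hr, then were treated 24hr at 37C. A 3hr, 3uM-final Luciferin-IPA step preceded luminescence measurement with One-Glo.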

The target is the same in assay [19]. Briefly: Human pregnane X receptor (PXR) activation by small molecules, qHTS assay (AID 1346985). Further: nearly all actives have a fitted effect of over 40% in size. Further: potency means the concentration at half of the fitted maximal effect. In a few lines: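 DPX-2 cells (HepG2 co-transfected with a PXR response element and a CYP3A4-promoter luciferase construct) were seeded at 2,000 per well, rested 5 hr at 37C, then exposed to DMSO-dissolved compounds for 24 hr. Activation was read as luciferase luminescence.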

For assay [20], the target named is Cytochrome P450 2D6 (Homo sapiens) (UniProt P10635). Briefly: Cytochrome P450 Family 2 Subfamily D Member 6 (CYP2D6) small molecule antagonists: luciferase reporter qHTS assay (AID 1671196). Further: nearly all actives have a fitted effect of over 50% in size. Further: potency means the concentration at half of the fitted maximal effect. In a few lines:
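Room-temperature luminescent CYP2D6 activity assay: compound preincubated 10 min with enzyme–substrate mix, NADPH-initiated reaction 1 h, detection reagent 20 min before reading.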
In general terms: A reporter such as luciferase makes a cellular process visible.

Thyrotropin-releasing hormone receptor (Homo sapiens), sequence (P34981 whole entry, looked up): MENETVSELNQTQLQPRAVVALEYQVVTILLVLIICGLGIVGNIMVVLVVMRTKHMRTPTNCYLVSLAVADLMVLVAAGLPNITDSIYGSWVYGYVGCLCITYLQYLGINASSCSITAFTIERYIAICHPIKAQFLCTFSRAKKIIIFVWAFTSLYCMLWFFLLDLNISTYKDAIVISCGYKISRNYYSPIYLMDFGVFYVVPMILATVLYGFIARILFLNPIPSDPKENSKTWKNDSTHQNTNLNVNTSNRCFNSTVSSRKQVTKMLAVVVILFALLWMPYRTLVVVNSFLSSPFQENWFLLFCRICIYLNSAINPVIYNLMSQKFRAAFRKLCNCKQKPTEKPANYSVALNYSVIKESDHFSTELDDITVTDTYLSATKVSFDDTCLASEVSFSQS
Nuclear receptor subfamily 1 group I member 2 (Homo sapiens), sequence (O75469 whole entry, looked up): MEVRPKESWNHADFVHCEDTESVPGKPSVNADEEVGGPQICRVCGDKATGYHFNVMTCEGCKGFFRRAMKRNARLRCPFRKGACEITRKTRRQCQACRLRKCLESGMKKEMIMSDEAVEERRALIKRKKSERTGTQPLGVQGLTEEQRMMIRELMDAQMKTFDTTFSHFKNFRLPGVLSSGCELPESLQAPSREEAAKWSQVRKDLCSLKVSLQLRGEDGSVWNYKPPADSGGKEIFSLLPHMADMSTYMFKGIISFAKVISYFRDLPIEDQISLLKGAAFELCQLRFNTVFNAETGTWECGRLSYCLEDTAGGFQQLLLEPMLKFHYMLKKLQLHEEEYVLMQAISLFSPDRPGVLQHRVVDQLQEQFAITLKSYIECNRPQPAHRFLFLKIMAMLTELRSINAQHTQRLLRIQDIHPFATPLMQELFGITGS
Thyrotropin receptor (Homo sapiens), sequence (P16473 whole entry, looked up): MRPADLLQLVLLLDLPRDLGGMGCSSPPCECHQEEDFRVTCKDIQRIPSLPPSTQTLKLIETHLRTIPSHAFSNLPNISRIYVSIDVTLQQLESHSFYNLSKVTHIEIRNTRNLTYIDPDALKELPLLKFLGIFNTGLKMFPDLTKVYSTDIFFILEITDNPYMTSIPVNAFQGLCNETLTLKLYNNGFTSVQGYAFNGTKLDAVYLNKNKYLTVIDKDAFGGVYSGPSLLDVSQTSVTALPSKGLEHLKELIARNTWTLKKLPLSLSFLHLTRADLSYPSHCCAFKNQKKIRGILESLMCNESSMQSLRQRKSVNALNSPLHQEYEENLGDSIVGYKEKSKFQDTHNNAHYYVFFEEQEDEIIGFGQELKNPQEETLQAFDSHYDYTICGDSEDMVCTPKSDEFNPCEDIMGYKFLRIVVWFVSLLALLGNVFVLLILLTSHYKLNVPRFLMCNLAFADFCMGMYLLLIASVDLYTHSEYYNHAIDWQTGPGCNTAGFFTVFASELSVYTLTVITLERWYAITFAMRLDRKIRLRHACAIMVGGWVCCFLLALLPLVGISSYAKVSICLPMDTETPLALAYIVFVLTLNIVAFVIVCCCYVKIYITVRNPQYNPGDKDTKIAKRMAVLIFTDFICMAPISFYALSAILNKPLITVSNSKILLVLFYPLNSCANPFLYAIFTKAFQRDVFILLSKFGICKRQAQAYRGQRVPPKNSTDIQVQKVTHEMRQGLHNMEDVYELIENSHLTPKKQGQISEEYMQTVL
Cytochrome P450 2D6 (Homo sapiens), sequence (P10635 whole entry, looked up): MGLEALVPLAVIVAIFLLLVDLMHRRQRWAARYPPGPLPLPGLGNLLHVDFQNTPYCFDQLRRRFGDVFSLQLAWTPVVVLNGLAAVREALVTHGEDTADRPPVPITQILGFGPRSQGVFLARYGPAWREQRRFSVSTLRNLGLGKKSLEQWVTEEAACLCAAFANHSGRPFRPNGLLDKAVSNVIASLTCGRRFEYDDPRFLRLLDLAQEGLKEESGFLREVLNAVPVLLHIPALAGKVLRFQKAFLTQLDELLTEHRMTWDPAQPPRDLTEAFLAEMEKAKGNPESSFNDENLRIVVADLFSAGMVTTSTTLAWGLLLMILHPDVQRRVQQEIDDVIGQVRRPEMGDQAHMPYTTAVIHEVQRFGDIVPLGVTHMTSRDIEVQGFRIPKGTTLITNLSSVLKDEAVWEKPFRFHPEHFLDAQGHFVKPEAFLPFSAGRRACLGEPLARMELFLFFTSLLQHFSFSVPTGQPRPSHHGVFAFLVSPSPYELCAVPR

For `N[C@@H](Cc1c[nH]c2ccc(O)cc12)C(=O)O`, the result in assay [1], in assay [9], in assay [10] and in [15] was inactive. Besides, the Potency entry in assay [2], in assay [3], in assay [4], in [5], in assay [6] and in assay [7] was “inactive” throughout. The Potency result in assay [8], in assay [11], in assay [12], in [13], in assay [14] and in assay [16] was “inactive” throughout. The Potency entry in assay [17] and in assay [19] was “inactive” each time. In addition, the Potency in assay [18] was 4.47 µM (active); in assay [20], 34.6 µM (active).

`COC(=O)C1CCC(C(=O)OC)CC1` (stereo unspecified): the molecule was classed as inactive in [1], in assay [9], in [10] and in assay [15]. For the same molecule, the Potency entry in assay [2], in assay [3], in [4], in assay [5], in [7] and in [8] was “inactive” each time. The Potency entry in assay [11], in assay [12], in assay [13], in assay [14], in assay [17] and in assay [20] was “inactive” each time.

For the molecule `O=C1CCCCCN1`, the call in assay [1], in [9] and in assay [15] was inactive. Further, the Potency result in [2], in assay [3], in [4], in assay [5], in assay [6] and in assay [7] was “inactive” throughout. Besides, the Potency result in assay [8], in assay [13], in assay [16], in [17] and in assay [20] was “inactive” throughout. Besides, the Potency in assay [14] is 1.73 µM (active) and inactive.

`OCCCc1ccccc1`: the result in assay [1], in assay [9], in assay [10] and in [15] was inactive. Further, the Potency result in assay [2], in assay [3], in [4], in [5], in [7] and in [8] was “inactive” in each case. For the same molecule, the Potency result in [11], in assay [13], in assay [14], in assay [16], in assay [17] and in assay [20] was “inactive” throughout.

In the case of `CC(=O)CCC(C)C`, the result in assay [1], in assay [9], in assay [10] and in assay [15] was inactive. For the same molecule, the Potency result in [2], in assay [3], in assay [4], in assay [5], in assay [6] and in assay [7] was “inactive” each time. Also, the Potency entry in [8], in [12], in [13], in [14], in assay [16] and in assay [17] was “inactive” in each case. In assay [20], the Potency result is “inactive”. Moreover, in assay [11], the Potency entry is “inactive and 17.4 µM (active)”.

On to `Cc1ccc(O)c(-n2nc3ccccc3n2)c1`, for which the call in assay [1], in assay [9] and in [15] was inactive. For the same molecule, the Potency result in [2], in assay [3], in assay [5], in assay [6], in [7] and in assay [8] was “inactive” throughout. Further, the Potency entry in [13], in [14], in assay [16] and in assay [18] was “inactive” each time. The Potency in assay [4] was 48.6 µM (active); in assay [17], 27.1 µM (active) and 27.3 µM (active) and 23.7 µM (active); in assay [19] it was 14.1 µM (active); in assay [20], 31.5 µM (active) and 35.6 µM (active) and 30.9 µM (active).

Consider `Cc1c(N(C)CS(=O)(=O)O)c(=O)n(-c2ccccc2)n1C`, for which the molecule was called inactive in [1], in [9], in assay [10] and in assay [15]. Also, the Potency entry in assay [2], in assay [3], in assay [4], in assay [5], in assay [6] and in assay [7] was “inactive” in each case. In addition, the Potency result in [8], in assay [11], in assay [12], in assay [13], in assay [14] and in assay [17] was “inactive” each time. For the same molecule, the Potency entry in assay [18], in assay [19] and in assay [20] was “inactive” throughout.
